Test [1] can be described thus: small molecules captured by biotinylated probe aFSTL3 – biochemical, small-molecule microarray, fluorescence 635/667, stem cell growth factor project, primary screen (AID 1064).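 Also: measures binding of the biotinylated anti-FSTL3 antibody to printed compounds.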 The conditions noted are these: higher = more signal.
The nature of test [2]: binders from COS7 lysate, DM2A8 probe, primary screen, torsin A project, cell lysate, small-molecule microarray, fluorescence 635/667 (AID 1065). The conditions noted are these: higher = more signal, COS7 lysate expressing mutant human TOR1A.
Test [3] in a line: small molecules captured by biotinylated probe aFGF2 – biochemical, small-molecule microarray, fluorescence 635/667, stem cell growth factor project, primary screen (AID 1067).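 Also: measures binding of biotinylated aFGF2 protein to printed compounds on slides; z-score merges feature fluorescence and signal-to-noise across triplicate slides.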 The conditions noted are these: higher = more signal.
Test [4] can be described thus: small molecules captured by biotinylated probe aFGF10 – biochemical, small-molecule microarray, fluorescence 635/667, stem cell growth factor project, primary screen (AID 1071).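 Also: score merges 667 nm spot intensity and signal to noise from triplicate slides.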 The conditions noted are these: higher = more signal.
The target in test [5] is Neurogenic locus notch homolog protein 2 (Homo sapiens) (UniProt Q04721). The test can be described thus: small molecules binding Notch2 protein – biochemical, small-molecule microarray, 635 nm fluorescence, stem cell growth factors, primary screen (AID 1073). The following applies: higher = more signal.
Sequence of Neurogenic locus notch homolog protein 2 (Homo sapiens) (Q04721 whole entry, looked up, canonical isoform): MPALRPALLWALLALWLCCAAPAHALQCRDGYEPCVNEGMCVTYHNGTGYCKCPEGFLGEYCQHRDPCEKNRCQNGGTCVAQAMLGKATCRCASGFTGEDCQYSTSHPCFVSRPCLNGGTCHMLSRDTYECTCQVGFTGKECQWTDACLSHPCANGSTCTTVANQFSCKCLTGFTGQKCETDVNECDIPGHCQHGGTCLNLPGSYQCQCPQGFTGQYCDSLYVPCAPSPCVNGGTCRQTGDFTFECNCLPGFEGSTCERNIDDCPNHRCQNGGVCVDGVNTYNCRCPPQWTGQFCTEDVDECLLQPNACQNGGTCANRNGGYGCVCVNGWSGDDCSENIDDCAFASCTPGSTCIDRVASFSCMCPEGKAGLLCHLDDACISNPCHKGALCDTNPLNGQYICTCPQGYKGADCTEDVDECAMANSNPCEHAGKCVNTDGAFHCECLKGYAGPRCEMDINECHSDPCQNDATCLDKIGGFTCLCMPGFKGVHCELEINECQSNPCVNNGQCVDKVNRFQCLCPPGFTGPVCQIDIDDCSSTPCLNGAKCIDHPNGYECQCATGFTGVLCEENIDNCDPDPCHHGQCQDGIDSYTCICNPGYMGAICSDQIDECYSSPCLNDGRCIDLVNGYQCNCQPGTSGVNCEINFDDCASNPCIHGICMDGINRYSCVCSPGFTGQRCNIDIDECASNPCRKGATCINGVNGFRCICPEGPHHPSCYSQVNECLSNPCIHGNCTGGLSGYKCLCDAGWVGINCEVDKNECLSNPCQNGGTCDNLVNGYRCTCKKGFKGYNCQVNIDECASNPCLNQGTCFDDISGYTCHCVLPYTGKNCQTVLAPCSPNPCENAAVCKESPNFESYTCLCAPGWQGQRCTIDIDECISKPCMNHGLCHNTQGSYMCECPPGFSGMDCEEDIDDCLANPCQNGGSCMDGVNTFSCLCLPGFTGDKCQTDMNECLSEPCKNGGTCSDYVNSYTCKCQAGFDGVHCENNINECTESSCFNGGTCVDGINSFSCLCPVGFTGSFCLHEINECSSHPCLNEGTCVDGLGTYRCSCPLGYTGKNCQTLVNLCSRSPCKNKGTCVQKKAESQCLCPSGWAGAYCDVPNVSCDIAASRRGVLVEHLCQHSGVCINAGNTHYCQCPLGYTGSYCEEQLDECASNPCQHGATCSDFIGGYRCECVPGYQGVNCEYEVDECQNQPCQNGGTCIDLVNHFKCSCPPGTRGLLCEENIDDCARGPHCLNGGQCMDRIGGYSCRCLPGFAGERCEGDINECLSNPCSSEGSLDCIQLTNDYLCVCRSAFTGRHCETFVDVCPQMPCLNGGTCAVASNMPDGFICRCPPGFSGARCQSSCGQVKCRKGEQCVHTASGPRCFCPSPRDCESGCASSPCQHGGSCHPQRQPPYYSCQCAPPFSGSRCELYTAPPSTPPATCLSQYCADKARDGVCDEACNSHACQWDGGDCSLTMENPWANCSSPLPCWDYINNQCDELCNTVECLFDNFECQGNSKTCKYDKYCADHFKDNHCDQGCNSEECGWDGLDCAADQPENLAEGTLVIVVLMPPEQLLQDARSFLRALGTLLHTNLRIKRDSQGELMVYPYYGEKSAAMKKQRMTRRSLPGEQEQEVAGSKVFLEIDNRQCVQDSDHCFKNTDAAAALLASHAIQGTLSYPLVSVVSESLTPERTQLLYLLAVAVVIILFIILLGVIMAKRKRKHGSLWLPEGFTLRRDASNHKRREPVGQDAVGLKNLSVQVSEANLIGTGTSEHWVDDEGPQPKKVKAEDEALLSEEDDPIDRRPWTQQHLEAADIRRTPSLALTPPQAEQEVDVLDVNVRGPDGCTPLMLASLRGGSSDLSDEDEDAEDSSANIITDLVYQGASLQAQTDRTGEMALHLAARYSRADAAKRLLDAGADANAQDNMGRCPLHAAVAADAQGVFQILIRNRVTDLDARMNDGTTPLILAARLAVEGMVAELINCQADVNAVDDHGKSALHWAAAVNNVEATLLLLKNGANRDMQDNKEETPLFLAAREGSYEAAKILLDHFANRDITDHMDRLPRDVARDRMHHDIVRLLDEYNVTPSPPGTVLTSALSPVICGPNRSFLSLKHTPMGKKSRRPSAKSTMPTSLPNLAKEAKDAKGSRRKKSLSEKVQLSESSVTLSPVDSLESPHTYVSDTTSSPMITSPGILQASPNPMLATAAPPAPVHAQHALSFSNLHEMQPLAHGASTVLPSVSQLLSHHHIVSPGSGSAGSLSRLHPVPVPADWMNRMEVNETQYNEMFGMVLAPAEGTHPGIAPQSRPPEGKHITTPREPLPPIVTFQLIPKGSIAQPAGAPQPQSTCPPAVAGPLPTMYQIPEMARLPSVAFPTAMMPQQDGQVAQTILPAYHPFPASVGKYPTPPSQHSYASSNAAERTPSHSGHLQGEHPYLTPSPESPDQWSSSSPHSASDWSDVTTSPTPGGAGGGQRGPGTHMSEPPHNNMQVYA
For test [6], the target named is Pro-neuregulin-1, membrane-bound isoform (Homo sapiens) (UniProt Q02297). The experiment in a line: small molecules binding neuregulin-1 protein – biochemical, small-molecule microarray, fluorescence 635/667, psychiatric disease protein project, primary screen (AID 1075).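 Also: score combines 667 nm spot fluorescence with signal to noise.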 The following applies: NRG1 binding, 635 nm fluorescence, higher = more signal.
Sequence of Pro-neuregulin-1, membrane-bound isoform (Homo sapiens) (Q02297 whole entry, looked up, the tested form may be a part, canonical isoform): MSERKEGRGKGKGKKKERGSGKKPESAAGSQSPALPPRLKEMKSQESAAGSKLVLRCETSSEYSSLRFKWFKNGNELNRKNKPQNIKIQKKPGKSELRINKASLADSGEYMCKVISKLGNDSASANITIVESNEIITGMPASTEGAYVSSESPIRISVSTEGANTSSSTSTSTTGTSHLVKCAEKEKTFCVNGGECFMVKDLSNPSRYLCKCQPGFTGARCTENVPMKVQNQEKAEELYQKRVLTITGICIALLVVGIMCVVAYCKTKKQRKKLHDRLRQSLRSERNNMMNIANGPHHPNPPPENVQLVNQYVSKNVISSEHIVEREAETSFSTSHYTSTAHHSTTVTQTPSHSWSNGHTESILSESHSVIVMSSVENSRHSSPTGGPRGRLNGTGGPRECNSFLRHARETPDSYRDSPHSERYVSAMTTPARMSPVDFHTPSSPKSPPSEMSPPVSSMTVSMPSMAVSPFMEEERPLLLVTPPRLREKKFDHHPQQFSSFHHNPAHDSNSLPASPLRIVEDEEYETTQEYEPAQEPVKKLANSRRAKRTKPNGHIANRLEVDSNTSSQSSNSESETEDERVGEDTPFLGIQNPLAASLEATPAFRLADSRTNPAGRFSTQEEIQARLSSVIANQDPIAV
The test system of test [7] is Neuregulin-1 EGF-like domain. The test can be described thus: small molecules binding NRG1 EGF domain – biochemical, small-molecule microarray, 635 nm fluorescence, primary screen (AID 1081).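 Also: binding of the protein to compounds printed on small-molecule microarray slides.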 The following applies: higher = more signal.
A short description of test [8]: FRG1 expression reporter modulators in myotubes – cell-based, C2C12 myotubes, firefly/Renilla luciferase, luminescence, FRG1 inhibition for FSHD, primary screen (AID 1084). The following applies: FRG1 promoter luciferase, higher = more signal, called active from +8 up or from −8 down.
Test [9] is described as follows: small molecules captured by biotinylated probe aFST – biochemical, small-molecule microarray, fluorescence 635/667, stem cell growth factor project, primary screen (AID 1086).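 Also: score merges 667 nm fluorescence with signal-to-noise of each printed compound spot.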 The conditions noted are these: higher = more signal.
Test [10] is described as follows: binders of probe aHhip on microarray, primary screen, stem cell growth factor project, biochemical, small-molecule microarray, fluorescence 635/667 (AID 1087).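 Also: score merges spot fluorescence at 667nm with spot signal to noise ratio.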 The following applies: higher = more signal.
For test [11], the system named is PRMT1 (protein arginine N-methyltransferase 1). The test can be described thus: small molecules binding arginine methyltransferase PRMT1 – biochemical, small-molecule microarray, 635 nm fluorescence, primary screen (AID 1088).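 Also: binding of Prmt1 protein to compounds spotted on small-molecule microarray slides.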 The conditions noted are these: higher = more signal.
A short description of test [12]: growth effects on S. cerevisiae YJM789 – YJM789 clinical isolate, OD600, 24 h, basal, primary screen (AID 1089).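 Also: growth of clinical yeast isolate S. cerevisiae YJM 789 seeded 1000 cells per well; test concentration not given here.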 The following applies: higher = more signal, called active from +8 up or from −8 down.
Test [13] is described as follows: S. pombe growth modifiers, basal conditions – strain 972, OD600, 24 h, no modulator, primary screen (AID 1090).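 Also: basal condition with compound alone and no growth modifier present; test concentration not given here.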 The following applies: S. pombe 972 growth, higher = more signal, called active from +8 up or from −8 down.
Test [14] is described as follows: budding yeast growth modifiers under rapamycin – strain BY4716, OD600, 96 h, primary screen (AID 1091). Also: test concentration not given here. The following applies: S. cerevisiae BY4716 + rapamycin, higher = more signal, called active from +8 up or from −8 down.
In test [15] the target is Torsin-1A-interacting protein 2 (Homo sapiens) (UniProt Q8NFQ8). The test can be described thus: small molecules binding lysate-expressed LULL1 – cell lysate, human LULL1 lysate, 635/667 nm fluorescence, primary screen (AID 1092).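 Also: probe is lysate of COS7 cells overexpressing human LULL1; score merges per-feature 667 nm fluorescence with signal-to-noise.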 The conditions noted are these: small-molecule microarray, hLULL1 lysate binding, 635 nm fluorescence; higher = more signal.
Sequence of Torsin-1A-interacting protein 2 (Homo sapiens) (Q8NFQ8 whole entry, looked up): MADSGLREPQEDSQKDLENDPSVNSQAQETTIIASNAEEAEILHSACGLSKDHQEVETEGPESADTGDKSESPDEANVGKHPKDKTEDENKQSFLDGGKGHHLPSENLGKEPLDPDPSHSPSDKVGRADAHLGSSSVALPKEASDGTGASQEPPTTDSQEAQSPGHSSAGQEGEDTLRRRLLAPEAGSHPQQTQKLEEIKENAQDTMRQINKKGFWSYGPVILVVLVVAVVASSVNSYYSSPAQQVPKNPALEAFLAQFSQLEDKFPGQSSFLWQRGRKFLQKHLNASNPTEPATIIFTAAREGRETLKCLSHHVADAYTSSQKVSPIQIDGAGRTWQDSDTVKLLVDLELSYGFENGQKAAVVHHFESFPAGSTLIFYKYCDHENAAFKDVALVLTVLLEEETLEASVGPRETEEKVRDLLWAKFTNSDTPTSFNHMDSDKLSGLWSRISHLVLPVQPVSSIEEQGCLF
A short description of test [16]: optical density change of DRC41 E. coli – strain DRC41, OD650, 24 h, E. coli filamentation project, primary screen (AID 1093).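 Also: MC1000 strain lacking acrAB efflux and sulA so SOS filamentation is blocked; test concentration not given here.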 The conditions noted are these: E. coli DRC41 growth, higher = more signal, called active from +8 up or from −8 down.
Test [17] is described as follows: probe aLefty2 binding to arrayed compounds – biochemical, biotinylated probe, 635/667 nm fluorescence, primary screen (AID 1094).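 Also: score merges spot fluorescence near 667 nm with spot signal-to-noise ratio.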 The conditions noted are these: small-molecule microarray, higher = more signal.
The subject of test [18] is Noggin (protein binding on small-molecule microarray). The test can be described thus: small molecules binding Noggin protein – biochemical, 635/667 nm fluorescence, primary screen (AID 1095).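 Also: score merges 667 nm feature fluorescence with signal to noise over triplicate slides.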 The conditions noted are these: 635 nm fluorescence, higher = more signal.
For test [19], the target named is Neurogenic locus notch homolog protein 3 (Homo sapiens) (UniProt Q9UM47). The experiment in a line: small molecules binding NOTCH3 protein – biochemical, 635/667 nm fluorescence, primary screen (AID 1096). The following applies: small-molecule microarray, 635 nm fluorescence, higher = more signal.
The nature of test [20]: probe aEGFR binding to arrayed compounds – biochemical, biotinylated probe, 635/667 nm fluorescence, primary screen (AID 1097).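 Also: probe is a biotinylated anti-EGFR antibody binding compounds printed on slides; score combines fluorescence near 667 nm and signal to noise of each spot.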 The following applies: small-molecule microarray, higher = more signal.

Where “and” joins values, the source holds several entries; their conditions need not be identical. Equal values may be shown once. Calls of active or inactive are those of the source.

Take `CO[C@H]1COC(=O)[C@H](C)NC(=O)CC=C[C@@H](C)[C@H](OC)COC(=O)CC=C[C@@H]1C`: the composite z-score in test [1] was -0.748; in test [2], 2.16; in [3], -0.125; in [4], -0.0919; in test [5] it was -0.362; in [6], -0.745. The composite z-score in test [7] was 0.0232; in test [9], -0.0994; in test [10] it was 0.201; in test [11] it was 1.4; in [15], -0.247; in test [17], -0.235. The composite z-score came out at 1.32 in [18], 0.164 in test [19] and 0.0556 in test [20]. For the same compound, the z-score was -0.628 (inactive) in test [8]; 1.17 (inactive) in test [12]; 0.306 (inactive) in test [13]; 1.13 (inactive) in [14]; 1.3 (inactive) in test [16].
For `CCN1C(=O)[C@H]2[C@H]3[C@H](O)[C@H](O)CC(=NOC)[C@@H]3CC[C@H]2C1=O`, the composite z-score in test [1] is 0.206; in [2], -0.604; in [3], -0.1; in [4], 0.369; in test [5], -0.422; in [6], -0.319. Also, the composite z-score in test [7] is -0.817; in test [9] it was -0.221; in test [10] it was 0.0024; in [11], -1.1; in test [15], -0.27; in test [17], -0.0192. Besides, the composite z-score in test [18] was 0.178; in test [19], -0.065; in test [20], -0.0581. Further, the z-score in test [8] is -0.898 (inactive); in test [12], -0.285 (inactive); in test [13], -1.9 (inactive); in test [14] it was -0.495 (inactive); in test [16], 0.525 (inactive).
Take `CC(CO)N1C(=O)[C@@H]2C3C(=O)OCCC=C[C@H]3OC23C=CCN(c2ccc(Cl)cc2)C(=O)[C@@H]13` (stereo not given in full): the composite z-score in [1] is 0.982 and -0.0072; in [2], -0.821 and -1.3; in [3], -0.0959 and -0.159; in test [4] it was -0.556 and -0.282; in test [5], -0.709 and 0.149; in [6] it was -0.618 and 2. For the same compound, the composite z-score in test [7] is 0.923 and 1.44; in [9], -0.91 and 0.118; in test [10] it was 0.0053 and 0.0092; in test [11] it was -1.06 and 1.32; in [15], -0.81 and 3.57; in [17] it was 0.149 and -0.0998. The composite z-score in test [18] is -2.2 and -0.556; in test [19], -1.43 and 0.107; in test [20] it was -0.186 and -0.0788. For the same compound, the z-score was 0.741 (inactive) and 1.08 (inactive) in [8]; 1.37 (inactive) and -1.45 (inactive) in test [12]; 0.628 (inactive) and -1.21 (inactive) in test [13]; 0.872 (inactive) and -0.713 (inactive) in [14]; 0.226 (inactive) and -0.379 (inactive) in [16].
As for `COC(=O)[C@H](C)NC(=O)CCC1CC(OC(=O)NCCc2ccc(F)cc2)CC2(CCCC(COC(=O)NCCCN3CCCC3=O)O2)O1` (stereo not given in full), the composite z-score in [1] was -0.78; in test [2], 0.267; in test [3] it was -0.0358; in test [4] it was 0.404; in test [5], 1.25; in test [6] it was 0.623. Also, the composite z-score was 1.2 in [7]; 0.367 in [9]; 0.0373 in test [10]; 1.55 in test [11]; 1.64 in test [15]; -0.168 in test [17]. Further, the composite z-score was 0.727 in test [18], 1.03 in [19] and -0.0505 in test [20]. The z-score in [8] was 0.434 (inactive); in test [12], -0.432 (inactive); in test [13] it was 0.899 (inactive); in test [14], 0.849 (inactive); in [16], -0.681 (inactive).
